# Measurements reported in PubChem BioAssay.
# The source made the active and inactive calls. Unless noted, no rule for the calls is given here.
# Key:
# [1] = compound effects on lung adenocarcinoma cell viability – A549, calcein-AM fluorescence, 48 h, basal, profiling panel (AID 1162); conditions: higher = more signal; also: test concentration not given here
# [2] = compound effects on differentiated 3T3-L1 adipocyte viability – cell-based, 3T3-L1 adipocytes, calcein-AM fluorescence, 48 h, basal, profiling panel (AID 1163); conditions: 3T3-L1 adipocytes viability, higher = more signal; also: test concentration not given here
# [3] = compound effects on hepatocellular carcinoma cell viability – HepG2, calcein-AM fluorescence, 48 h, basal, profiling panel (AID 1164); conditions: higher = more signal; also: test concentration not given here
# [4] = compound effects on multiple myeloma cell viability – MM1S, calcein-AM fluorescence, 48 h, basal, profiling panel (AID 1165); conditions: higher = more signal; also: test concentration not given here
# [5] = calcein-AM signal in unstimulated myeloma cells – cell-based, calcein-AM fluorescence, 48 h, PK04 Diversity Set, profiling panel (AID 1166); conditions: RPMI8226 myeloma viability, higher = more signal;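 also: cells grown under basal conditions without added stimulus; test concentration not given here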
# [6] = JC-1 mitochondrial signal, unstimulated HepG2 cells – cell-based, JC-1 fluorescence, 24 h, 100 nL compound, profiling panel (AID 1167); conditions: HepG2 mitochondrial potential, higher = more signal; also: test concentration not given here
# [7] = JC-1 mitochondrial signal, unstimulated adipocytes – cell-based, JC-1 fluorescence, 3T3-L1 adipocytes, 24 h, 100 nL compound, profiling panel (AID 1168); conditions: JC-1 mitochondrial fluorescence, higher = more signal, called active from +8 up or from −8 down; also: test concentration not given here
# [8] = JC-1 mitochondrial signal, unstimulated myeloma cells – cell-based, JC-1 fluorescence, RPMI8226, 24 h, 100 nL compound, profiling panel (AID 1169); conditions: JC-1 mitochondrial potential fluorescence, higher = more signal; also: test concentration not given here
# [9] = JC-1 mitochondrial signal, unstimulated MM1S myeloma – cell-based, JC-1 fluorescence, 24 h, 100 nL compound, profiling panel (AID 1170); conditions: MM1S mitochondrial potential, higher = more signal; also: test concentration not given here
# [10] = resazurin metabolic signal in A549 cells – cell-based, resazurin fluorescence, 24 h, PK04 Diversity Set, profiling panel (AID 1171); conditions: A549 viability, higher = more signal, called active from +8 up or from −8 down; also: test concentration not given here
# [11] = resazurin metabolic signal in HepG2 cells – cell-based, resazurin fluorescence, 24 h, PK04 Diversity Set, profiling panel (AID 1172); conditions: HepG2 viability, higher = more signal; also: test concentration not given here
# [12] = budding yeast growth changes without added modifier – OD600, strain BY4716, 24 h, basal condition, primary screen (AID 1173); conditions: S. cerevisiae BY4716 growth, OD600, 24 h; higher = more signal, called active from +8 up or from −8 down
# [13] = viability profiling in MM1S myeloma cells – cell-based, resazurin fluorescence, basal, 24 h, PK04 Diversity Set, profiling panel (AID 1174); conditions: higher = more signal, called active from +8 up or from −8 down; also: test concentration not given here
# [14] = molecular target: Dihydroorotate dehydrogenase (quinone), mitochondrial (Plasmodium falciparum (isolate 3D7)) (UniProt Q08210); assay: inhibition of P. falciparum DHODH – biochemical, C-terminal His tag, absorbance 600 nm, primary screen (AID 1175); conditions: PfDHODH enzyme, DCIP absorbance 600 nm; higher = more signal, called active from +8 up or from −8 down;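 also: recombinant parasite enzyme with a five histidine tag at its C terminus; test concentration not given here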
# Chain of Dihydroorotate dehydrogenase (quinone), mitochondrial (Plasmodium falciparum (isolate 3D7)) (Q08210 whole entry, looked up): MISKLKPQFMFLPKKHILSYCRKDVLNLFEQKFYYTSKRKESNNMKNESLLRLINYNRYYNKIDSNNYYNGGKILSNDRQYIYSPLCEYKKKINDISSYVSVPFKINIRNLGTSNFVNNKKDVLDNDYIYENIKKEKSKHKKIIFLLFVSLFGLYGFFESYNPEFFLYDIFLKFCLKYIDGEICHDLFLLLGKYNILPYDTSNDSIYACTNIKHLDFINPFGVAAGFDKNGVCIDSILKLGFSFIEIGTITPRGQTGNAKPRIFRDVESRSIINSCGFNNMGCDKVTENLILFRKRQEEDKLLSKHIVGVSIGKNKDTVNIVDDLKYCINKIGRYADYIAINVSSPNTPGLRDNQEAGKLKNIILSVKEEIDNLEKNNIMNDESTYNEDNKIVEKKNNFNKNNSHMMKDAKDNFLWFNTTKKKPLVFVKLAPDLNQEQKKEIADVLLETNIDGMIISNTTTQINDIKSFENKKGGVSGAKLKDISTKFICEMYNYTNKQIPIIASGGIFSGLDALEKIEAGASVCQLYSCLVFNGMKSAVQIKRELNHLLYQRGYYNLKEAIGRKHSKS
# [15] = inhibition of PAO1 biofilm formation – strain PAO1, LB-PBS medium, absorbance 600 nm, primary screen (AID 1176); also: test concentration not given here; conditions: P. aeruginosa PAO1 growth/biofilm, A600, 12 h; higher = more signal
# [16] = growth modulation of vineyard yeast isolate – strain RM11-1a, OD600, basal, 24 h, primary screen (AID 1177);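 also: cultures grown under basal conditions with no added stressor; test concentration not given here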; conditions: S. cerevisiae RM11-1a growth, OD600, 24 h; higher = more signal, called active from +8 up or from −8 down
# [17] = growth of efflux-deficient E. coli DRC39 – strain DRC39, OD650, 24 h, E. coli filamentation inducers, primary screen (AID 1178);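 also: growth measured as culture turbidity by optical density at 650 nm; test concentration not given here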; conditions: E. coli DRC39 acrAB, higher = more signal, called active from +8 up or from −8 down
# [18] = growth of efflux-deficient E. coli DRC39 – strain DRC39, OD650, 48 h, E. coli filamentation inducers, primary screen (AID 1179);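 also: screen aims at cell division blockers that make cells filament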; conditions: E. coli DRC39 delta-acrAB growth, higher = more signal, called active from +8 up or from −8 down
# [19] = viability profiling in RPMI8226 myeloma cells – cell-based, resazurin fluorescence, basal, 24 h, PK04 Diversity Set, profiling panel (AID 1180); conditions: higher = more signal;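 also: RPMI8826 multiple myeloma cell line at 5000 cells per well; test concentration not given here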
# [20] = molecular target: E3 ubiquitin-protein ligase XIAP (Homo sapiens) (UniProt P98170); assay: small molecules binding XIAP protein – biophysical, small-molecule microarray, fluorescence 635 nm, primary screen (AID 1181); conditions: higher = more signal;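 also: score merges 667 nm emission and signal to noise over triplicate slides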
# Chain of E3 ubiquitin-protein ligase XIAP (Homo sapiens) (P98170 whole entry, looked up): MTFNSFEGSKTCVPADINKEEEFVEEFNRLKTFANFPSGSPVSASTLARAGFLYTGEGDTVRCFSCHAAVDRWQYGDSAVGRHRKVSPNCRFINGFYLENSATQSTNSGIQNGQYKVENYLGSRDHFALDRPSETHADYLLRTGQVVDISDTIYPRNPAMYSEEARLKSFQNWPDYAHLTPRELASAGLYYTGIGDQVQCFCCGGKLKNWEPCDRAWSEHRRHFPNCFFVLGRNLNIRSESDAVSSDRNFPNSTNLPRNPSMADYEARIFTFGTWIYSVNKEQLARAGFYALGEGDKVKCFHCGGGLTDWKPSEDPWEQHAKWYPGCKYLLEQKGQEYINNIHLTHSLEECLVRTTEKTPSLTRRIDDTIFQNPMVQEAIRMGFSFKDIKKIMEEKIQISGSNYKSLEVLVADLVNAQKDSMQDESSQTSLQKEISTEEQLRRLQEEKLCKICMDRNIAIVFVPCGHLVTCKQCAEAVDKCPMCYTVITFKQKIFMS
Compound,z-score [1],z-score [2],z-score [3],z-score [4],z-score [5],z-score [6],z-score [7],z-score [8],z-score [9],z-score [10],z-score [11],z-score [12],z-score [13],composite z-score [14],z-score [15],z-score [16],z-score [17],z-score [18],z-score [19],composite z-score [20]
COCCOC(=O)N1C(=O)[C@@]2(c3cc(C#CCC(C(=O)OC)C(=O)OC)ccc31)[C@H](c1ccccc1OCCO)N1[C@H](c3ccccc3)[C@H](c3ccccc3)OC(=O)[C@H]1[C@@H]2C(=O)Nc1nc2ccccc2s1,1.7,0.321,1.4,-0.569,-0.922,-2.31,0.844 (inactive),-0.76,-0.578,-0.0543 (inactive),0.513,-0.561 (inactive),0.951 (inactive),-1.19 (inactive),3.41 (inactive),-0.929 (inactive),1.28 (inactive),1.76 (inactive),0.599,-0.0785
[N-]=[N+]=NCc1ccccc1[C@H]1OC(c2ccc(OCCCO)cc2)=N[C@@]1(Cc1ccccc1)C(=O)O,1.17,-1.06,0.991,0.791,0.465,-0.0179,0.241 (inactive),-0.491,-0.804,0.932 (inactive),1.31,-3.06 (inactive),-0.967 (inactive),-0.055 (inactive),-0.0862 (inactive),0.816 (inactive),-1.13 (inactive),-0.835 (inactive),0.273,-0.205
CCCC[C@@H]1C[C@H]1[C@@H](NC(=O)c1ccco1)c1ccccc1,-2.22,-0.252,-2.22,-3.27,-4.74,-3.6,-1.27 (inactive),-0.759,-2.24,2.55 (inactive),1.39,-3.05 (inactive),0.757 (inactive),-1.19 (inactive),-0.195 (inactive),0.586 (inactive),-0.9 (inactive),-0.569 (inactive),0.0092,0.171
COC(=O)C(CC#Cc1ccc2c(c1)[C@]1(C(=O)N2)[C@H](C(=O)N2CCCCCCC2)[C@H]2C(=O)O[C@H](c3ccccc3)[C@H](c3ccccc3)N2[C@@H]1c1ccccc1OCCO)C(=O)OC,-0.65,0.091,0.491,-0.216,-0.421,0.0896,1.09 (inactive),-0.835,-1.33,0.901 (inactive),-0.198,0.946 (inactive),-0.0924 (inactive),-4.91 (inactive),1.22 (inactive),0.0478 (inactive),-1.19 (inactive),-0.513 (inactive),0.218,2.41
CCCNC(=O)[C@@]1(C)c2ccccc2C(=O)N(C(C)C)[C@H]1c1ccc(CO)cc1,-0.23,0.793,-0.13,-0.634,-0.025,0.977,-0.0917 (inactive),0.0976,-0.426,0.788 (inactive),0.241,-0.619 (inactive),0.148 (inactive),-0.44 (inactive),0.332 (inactive),-0.531 (inactive),-0.252 (inactive),-0.516 (inactive),0.0567,-0.0553
CCCCN1CC=CC23O[C@@H]4C=CCCOC(=O)C4[C@H]2C(=O)N(CCCO)[C@@H]3C1=O (stereo not given in full),0.146,1.53,-0.365,0.438,-0.913,-0.798,-0.562 (inactive),-0.781,-0.148,-0.834 (inactive),-0.341,-1.09 (inactive),-0.404 (inactive),-3.94 (inactive),-0.565 (inactive),0.0943 (inactive),-1.54 (inactive),-1.34 (inactive),-0.937,0.268
[N-]=[N+]=NCc1ccccc1C[C@]1(C(=O)NCCN2CCOCC2)N=C(c2ccc(OCCCO)cc2)O[C@H]1c1ccccc1CN=[N+]=[N-],0.0783,1.99,0.356,-2.14,-3.34,1.27,-0.492 (inactive),-0.784,-1.65,-0.403 (inactive),0.0176,-2.56 (inactive),0.836 (inactive),1.31 (inactive),0.428 (inactive),-1.95 (inactive),1.93 (inactive),0.844 (inactive),0.0688,0.0871
COCCOC(=O)N1C(=O)[C@@]2(c3cc(C#Cc4ccc(OC)cc4)ccc31)[C@H](C(N)=O)[C@H]1C(=O)O[C@H](c3ccccc3)[C@H](c3ccccc3)N1[C@@H]2c1ccc(O)cc1,0.363,0.632,-0.905,0.152,-2.22,-0.933,0.454 (inactive),-0.677,-0.317,0.179 (inactive),-0.0716,-0.823 (inactive),0.277 (inactive),-0.265 (inactive),0.886 (inactive),-0.0047 (inactive),-0.102 (inactive),0.236 (inactive),-0.394,0.0849
